From PubChem BioAssay
In the library only some 12% were active in any assay of this set; here they are far more common.
WT yeast gro inh: growth inhibition of WT yeast, mitochondrial fusion screen; mitochondrial fusion phenotypic screen, WT strain; inhibition, % at 10 µM; 2.1% of 190,000 active; in the data active = inhibition above about 58%; tested in S. cerevisiae
Arbovirus anti: blocks arbovirus infection; arbovirus infection cell-based antiviral screen; inhibition, % at 10 µM; 0.37% of 200,000 active; in the data active = inhibition above about 30%
CHOP inhibitor: blocks CHOP induction under ER stress. inhibition, % at 10 µM. 3.8% of 220,000 active. CHO-K1 CHOP-promoter luciferase, tunicamycin-induced, 15-18 h. AID 2732;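 active = compounds that reduced the stress-induced luciferase reporter signal by more than about 70% of percent inhibition, limit read from the data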;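 note: 0% = tunicamycin plus vehicle and 100% = wells without tunicamycin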
Lmaj promast: reduces viability of Leishmania major promastigotes; resazurin fluorescence viability; inhibition, % at 10 µM; 9% of 200,000 active; in the data active = inhibition above about 50%;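 note: promastigotes grown with compound for 44 hours at 28 °C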
Lmaj promast 1uM: L. major promastigote growth inhibition, 1 uM repeat | shares compounds with Lmaj promast | resazurin fluorescence, 48 h | inhibition, % at 1 µM | 13% of 1,100 active;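 active = inhibition above about 50% in both repeat tests, limit read from the data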
Active calls of the source: *; . = not tested or not shown; ! = a repeat was not active.

SMILES	WT yeast gro inh	Arbovirus anti	CHOP inhibitor	Lmaj promast	Lmaj promast 1uM
COc1cc(OC)cc(C(=O)N[C@@H](CCSC)c2nc3ccccc3[nH]2)c1	-12.5	-0.4	14.6	17.4	.
Cc1cc(NC(=O)C2CC2)ncc1NC(=O)c1ccccn1	0.3	-0.4	64.8	-1.6	.
CCCCCCCNC1=CC(=O)CC(c2ccccc2)C1 (centres undefined)	20.7	-27.9	60.8	99.5*	-17.7
COc1ccccc1OCCOCCOc1c(C)cc(C)cc1Br	26.1	3.7	28.4	27.1	.
CCn1cc(C(=O)OCC(=O)c2cc(C)n(-c3ccccc3)c2C)c(=O)c2ccc(C)nc21	-45.4	-1.2	-8.1	-3.9	.
Cc1nn(-c2nc3ccccc3[nH]2)c(N)c1-c1ccc(Cl)cc1	0.2	-27.6	30.1	64.5*	74.1*
OCC1(Cc2cccc(Cl)c2)CCCN(Cc2ccc3cc(F)ccc3n2)C1 (centres undefined)	25.3	-12.5	-10.4	55.2*	.
CCC(C)[C@H](NC(=O)NCCCn1ccnc1)C(=O)OC (some centres undefined)	-5.7	3.2	-0.7	52.3*	-7.2
CCOC(Cn1ccc(=O)[nH]c1=O)OCC	.	.	7.0	.	.
Cc1ccc(SCC(=O)Nc2ccc(N3CCN(C)CC3)c(F)c2)cc1	19.3	19.2	-7.8	100.1*	2.0
CCn1cc[n+](C)c1P(c1ccccc1)c1ccccc1	-1.9	-7.6	20.5	98.2*	19.9
c1ccc(CSc2nnc3ccc(-c4ccco4)nn23)nc1	-2.7	-0.3	18.6	2.5	.
Cc1ccc(S(=O)(=O)Cc2ccc(C(=O)N3CCc4ccccc4C3)o2)cc1	11.4	2.1	-4.1	6.0	.
COc1ccc(CNc2nc(C)c([N+](=O)[O-])c(C)c2C#N)cc1	12.3	4.5	19.8	-3.9	.
CCOC1(OCC)C(c2ccc(Cl)cc2)C(C#N)(C#N)C1(OCC)OCC (centres undefined)	65.1*	13.1	25.7	100.0*	-3.2
O=C(O)/C=C/C(=O)NC1CCS(=O)(=O)C1 (centres undefined)	-8.4	1.4	-1.6	60.9*	-13.3
O=C(N/N=C/c1ccccc1OCc1ccccc1Cl)c1cccnc1	-1.9	7.6	22.4	90.9*	-11.4
COC(=O)[C@@H]1CC[C@H](C)[C@@H](c2ccc(C)cc2)N1C(=O)c1ccc(/C=N/OCC[C@@H]2C=C[C@H](OC(C)=O)[C@@H](COC(C)=O)O2)cc1	3.3	7.0	6.0	96.3*	-16.9
COc1ccccc1N1C(=O)c2cccc3c(C(=O)O)ccc(c23)C1=O	3.5	6.5	29.6	-2.4	.
O=c1c2ccccc2c(/C=N/NS(=O)(=O)c2ccccc2)c(O)n1-c1ccccn1	14.7	24.2	22.3	-6.5	.
Cc1ccc(-c2nnc(Sc3nc4ccccc4o3)c3ccccc23)cc1	-8.5	-30.1	-86.3	76.0*	8.9
CC1CCC(NC(=O)c2ccc(/C=C3\Oc4ccccc4N(C)C3=O)cc2)CC1 (centres undefined)	23.6	-29.2	90.7*	3.5	.
O=C1NCN(c2ccccc2)C12CCN(c1nnnn1-c1ccccc1)CC2	-4.8	12.1	24.0	80.8*	-16.9
CCCCCCCC1CC(CSC(=N)N)OC1=O (centres undefined)	-7.4	-7.8	42.5	100.1*	8.4
CO/N=C/C=C1/N(C)c2ccccc2C1(C)C	2.4	-1.2	20.9	2.5	.
SMILES	WT yeast gro inh	Arbovirus anti	CHOP inhibitor	Lmaj promast	Lmaj promast 1uM
CCOC1(OCC)C(c2ccc(N)cc2)C(C#N)(C#N)C1(OCC)OCC (centres undefined)	4.9	29.4	87.6*	62.9*	-2.4
COc1ccc(NC(=O)CCC(=O)NCCO)cc1	4.3	-1.7	-4.4	-1.9	.
Cc1cccc(CSc2cccc3cccnc23)c1	64.7	-43.3	0.1	100.3*	-9.0
COC(=O)c1ccccc1NC(=S)NC(NC(=O)COc1ccccc1)C(Cl)(Cl)Cl (centres undefined)	13.9	-13.0	11.4	99.4*	23.1
O=c1c2cnn(-c3ccc(F)cc3)c2ncn1Cc1ccccc1	0.3	-0.6	-17.5	-2.2	.
COc1ccc(C(=O)/C=C/c2cn(CN3CCN(C)CC3)c3ccccc23)cc1	-14.3	6.6	27.7	93.4*	-4.7
COc1cc(C(=O)NCC2CCCO2)cc(OC)c1OC (centres undefined)	16.7	-1.6	-4.4	-2.9	.
NC(=O)c1cc[n+](CC2=C(C(=O)O)N3C(=O)[C@@H](NC(=O)[C@@H](c4ccccc4)S(=O)(=O)[O-])[C@H]3SC2)cc1	.	.	-26.1	.	.
CN(C)S(=O)(=O)c1cccc(-n2sc3ccccc3c2=O)c1	66.7*	-9.4	93.5*	54.7*	-4.5
COc1cc(Cl)c(C)cc1NC(C)C(=O)Nc1cc(C(F)(F)F)ccc1N1CCOCC1 (centres undefined)	65.4*	-13.8	19.7	5.5	.
CCn1c(=O)c(C(=O)NCCNCCO)c(O)c2ccccc21	-0.6	-11.2	-8.0	17.5	.
O=S(=O)(c1cccc(-c2nnc(SCc3nc4ccccc4s3)o2)c1)N1CCOCC1	15.3	0.0	15.2	4.9	.
